Compound activity as filed in PubChem.
NS1 inh – qHTS Assay for Inhibitors of Influenza NS1 Protein Function | Potency, µM (doses to about 46.1 µM), for inactives: top-dose activity, positive = more growth | 0.4% of 270,000 active; calls by dose curve; further: actives are rising curves; nearly all actives have a fitted effect of over 50% in size
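A cell-based growth assay was used: compounds that relieve NS1-induced slow growth of budding yeast raise OD600. Assay medium was yeast nitrogen base with ammonium sulphate and -URA supplement, pH 6.0, with 2% galactose.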
SARS PLpro yeast – qHTS of Yeast-based Assay for SARS-CoV PLP | Potency, µM (doses to about 32.9 µM), for inactives: at the top dose activity, positive = growth rescue, most hits filed as activators | S. cerevisiae expressing SARS-CoV PLpro, growth rescue | 0.19% of 330,000 active; calls by dose curve; further: 0% is about no effect; nearly all actives have a fitted effect of over 55% in size
Pf growth 48h – Primary qHTS for delayed death inhibitors of the malarial parasite plastid, 48 hour incubation; P. falciparum luciferase growth in erythrocytes, 48 h; Potency, µM (series often up to 28.7 µM), without a hit: at the highest dose activity change, negative = inhibition, hits mostly inhibitors; 5.9% of 310,000 active; AID 504832, 2011; further: on the % scale 0 is the no-effect control and ±100 the full control effect
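Luciferase-expressing parasites in RBCs, 2% Hct / 0.1% parasitemia final; RPMI 1640 + 0.5% Albumax; 37 C, 5% CO2, one generation; luminescence read-out, lower signal = inhibition.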
AMA1 RON2 block – qHTS for Inhibitors of AMA1-RON; Towards Development of Antimalarial Drug Lead: Primary Screen. Plasmodium falciparum AMA1 (3D7) - RON2 peptide interaction. AlphaScreen AMA1-biotinylated RON2 peptide binding. Potency, µM (series often up to 58.2 µM), for inactives: top-dose activity change, negative = inhibition, usual class: inhibitors. 0.2% of 360,000 active. AID 720542, 2013;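 further: 0% = vehicle wells and -100% = peptide control; nearly all actives have a fitted effect of over 45% in size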
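AMA1 (3D7) with his tag at 25 nM final met compounds first, then biotinylated RON2 peptide at 25 nM; detection used donor plus acceptor beads, 10 µg/mL apiece, read by AlphaScreen after 30 min at room temperature.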
HCV inh – qHTS Assay for Inhibitors of Hepatitis C Virus (HCV) | Huh7.5.1 HCVcc-Cre infection, luciferase reporter, 44 h | 3.4% of 340,000 active | Potency, µM (series often up to 41.8 µM), for the others: top-dose activity change, negative = inhibition, hits mostly inhibitors | AID 651820, 2012; further: on the % scale 0 is the no-effect control and ±100 the full control effect
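Antiviral activity was scored by luciferase reporter output from cells infected with HCVcc-Cre (~0.5 moi) in presence of compound, 44 h infection period, cells seeded 1,000/well 4 h prior.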
Pf growth 96h – Primary qHTS for delayed death inhibitors of the malarial parasite plastid, 96 hour incubation; Potency, µM (top dose mostly 28.7 µM), for inactives: top-dose activity change, negative = inhibition, actives largely listed as inhibitors; 6.9% of 320,000 active; P. falciparum luciferase reporter growth, 96 h; AID 504834, 2011; further: on the % scale 0 is the no-effect control and ±100 the full control effect
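Two-generation exposure (96 h) targets delayed-death phenotype. Reporter parasites carrying integrated firefly luciferase, in red cells at 2% hematocrit and 0.05% parasitemia final, kept at 37 C, 5% CO2; luminescence loss indicates inhibition.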
Starred values were filed as active, the others as inactive; [ ] = dose if it differs, or a comment. Shown are actives, neighbours in structure and some others; about 12% of the full set was active somewhere. Unless noted, the call rests on the fitted dose curve; in most records, active means well fitted curve in the direction sought with a large enough effect; inconclusive means small, poorly fitted or top-dose-only effect, or another doubt; inactive means no such curve, though single readings can be large; an effect the other way counts as inactive or inconclusive. Potency means the concentration at half of the fitted maximal effect.

Screening COc1ccc(S(=O)(=O)N2CCCC(N(C)CCc3ccccc3)C2)cc1OC (centres undefined) returned NS1 inh 17%, SARS PLpro yeast -1%, Pf growth 48h inconclusive, AMA1 RON2 block -13%, HCV inh 6% and Pf growth 96h 9%.
Screening ClC1(CNc2ccccc2)CCN(Cc2ccccc2)CC1 returned AMA1 RON2 block -24% and HCV inh -5%.
For COc1ccccc1-c1cc(C(=O)N/N=C/c2sccc2C)c2ccccc2n1 the results were NS1 inh inconclusive, SARS PLpro yeast 1%, Pf growth 48h 1.9µM*, AMA1 RON2 block -2%, HCV inh inconclusive and Pf growth 96h 1.9µM*.
Screening CN(C)c1ccc(/C=N/NC(=O)CN(c2cccc(Cl)c2)S(C)(=O)=O)cc1Br returned NS1 inh 6%, SARS PLpro yeast 5%, Pf growth 48h 13µM*, AMA1 RON2 block -5% and HCV inh inconclusive.
Screening CCN(CC)c1ccc(NC(=O)COc2ccc(C#N)cc2)cc1S(=O)(=O)Nc1ccc(OC)cc1 returned NS1 inh inconclusive, SARS PLpro yeast 14%, Pf growth 48h inconclusive, AMA1 RON2 block 15%, HCV inh inconclusive and Pf growth 96h 10µM*.
For Cc1ccc(NC(=O)C(C)Sc2nc(=O)cc(N)n2-c2ccccc2)cc1 (centres undefined) the results were NS1 inh 16%, SARS PLpro yeast -2%, AMA1 RON2 block 0%, HCV inh 14% and Pf growth 96h -8%.
`COc1cc(/C=N\NC(=O)C2COc3ccccc3O2)cc(OC)c1O` (centres undefined) gave NS1 inh -12%, SARS PLpro yeast -1%, Pf growth 48h inconclusive, AMA1 RON2 block 8%, HCV inh -5% and Pf growth 96h -2%.
O=C1C=C(Nc2ccc(Cl)cc2)CC(c2ccc(Cl)cc2)C1 (centres undefined) was read as NS1 inh -32%, SARS PLpro yeast -6%, Pf growth 48h 9.3µM*, AMA1 RON2 block -3%, HCV inh -30% and Pf growth 96h inconclusive.
Screening CCn1c(SCC(=O)Nc2cccc(C)c2)nc2nc3c(cc2c1=O)COC(C)(C)C3 returned NS1 inh 0%, SARS PLpro yeast 0%, Pf growth 48h inconclusive, AMA1 RON2 block -8%, HCV inh inconclusive and Pf growth 96h inconclusive.
CC(CCC(=O)O)C1CCC2C3C(O)CC4CC(O)CCC4(C)C3CC(O)C12C (centres undefined) was read as NS1 inh -9%, SARS PLpro yeast 2%, Pf growth 48h 2%, AMA1 RON2 block 11%, HCV inh 4% and Pf growth 96h 48%.
`Cn1c(=O)c2c(nc(SCC(=O)NCC3CCCO3)n2Cc2ccc(F)cc2)n(C)c1=O` (centres undefined) gave NS1 inh -1%, SARS PLpro yeast 1%, Pf growth 48h inconclusive, AMA1 RON2 block 9%, HCV inh inconclusive and Pf growth 96h 22%.
Screening O=C(COC(=O)COc1ccccc1)Nc1ncc([N+](=O)[O-])s1 returned SARS PLpro yeast 3%, Pf growth 48h 2%, AMA1 RON2 block 30%, HCV inh 17% and Pf growth 96h -1%.
Screening Cc1ccc(/C=C2/NC(=O)N(Cc3ccccc3)C2=O)o1 returned NS1 inh -53%, SARS PLpro yeast -66%, Pf growth 48h -19%, AMA1 RON2 block 0%, HCV inh 4% and Pf growth 96h -18%.
Screening O=C(O)CC1(CC(=O)Nc2ccccc2N2CCOCC2)CCCC1 returned NS1 inh 3%, SARS PLpro yeast 0%, Pf growth 48h 62%, AMA1 RON2 block -4%, HCV inh 18% and Pf growth 96h 52%.
Cc1ccc(-n2nc3c(N4CCC(C(=O)NCCc5ccccc5C)CC4)nnc(C)c3c2C)cc1 was read as NS1 inh 17%, SARS PLpro yeast 0%, Pf growth 48h inconclusive, AMA1 RON2 block 4%, HCV inh 7.9µM* and Pf growth 96h 31%.
For O=C(Cc1sc(-c2ccccc2Cl)nc1-c1ccccc1)Nc1ccccc1 the results were NS1 inh 9%, SARS PLpro yeast 8%, Pf growth 48h -3%, AMA1 RON2 block 4% and HCV inh -5%.
For CCOc1ccc(CCNC(=O)c2ccccc2OCc2c(C)noc2C)cc1OCC the results were SARS PLpro yeast -5%, Pf growth 48h inconclusive, AMA1 RON2 block -7%, HCV inh 7.1µM* and Pf growth 96h inconclusive.
Screening CCOC(=O)N1CCN(C(=O)CN(C2CCCCC2)S(=O)(=O)c2ccc(C)cc2)CC1 returned NS1 inh -42%, SARS PLpro yeast -1%, Pf growth 48h 10µM*, AMA1 RON2 block 2%, HCV inh 9% and Pf growth 96h -4%.
`Cc1ccc(-n2c(N)c(C(=O)Nc3c(C)n(C)n(-c4ccccc4)c3=O)c3nc4ccccc4nc32)cc1` gave NS1 inh 7%, SARS PLpro yeast 5%, Pf growth 48h 9.3µM*, AMA1 RON2 block -13%, HCV inh 11µM* and Pf growth 96h inconclusive.
Screening CCOCCCNC(=O)CN1CCN(c2ccc(F)cc2)CC1 returned NS1 inh -4%, SARS PLpro yeast -2%, Pf growth 48h 3%, AMA1 RON2 block -15%, HCV inh 15% and Pf growth 96h -12%.
Screening COc1ccc(CCN2C(=O)CCC2(C)c2nnnn2-c2ccc3c(c2)OCCO3)cc1OC (centres undefined) returned AMA1 RON2 block 3%.
Screening COc1ccc(/C=C/C(=O)Nc2ccccc2Cl)cc1S(=O)(=O)N1CCOCC1 returned NS1 inh -5%, SARS PLpro yeast 3%, Pf growth 48h 10µM*, AMA1 RON2 block 0%, HCV inh inconclusive and Pf growth 96h 10µM*.
For COc1ccc(CNCCNC(=O)c2cccs2)c(OC)c1OC the results were NS1 inh -3%, SARS PLpro yeast 0%, Pf growth 48h 0%, AMA1 RON2 block -4%, HCV inh 3% and Pf growth 96h inconclusive.
Screening C#CCNCCS(=O)(=O)N(Cc1ccc(Br)cc1)[C@@H](CC(C)C)C(=O)O returned SARS PLpro yeast -7%, AMA1 RON2 block -2% and HCV inh -3%.
For Cc1ccc(Cn2c(SCC(=O)NCC3CCCO3)nc3ccsc3c2=O)cc1 (centres undefined) the results were SARS PLpro yeast 3%, Pf growth 48h -3%, AMA1 RON2 block -7%, HCV inh 8.9µM* and Pf growth 96h 41%.
Screening Cn1c(=O)c2ncn(CC(=O)N/N=C/c3ccco3)c2n(C)c1=O returned NS1 inh 0%, SARS PLpro yeast -7%, Pf growth 48h 12%, AMA1 RON2 block 8%, HCV inh 18% and Pf growth 96h 5.9µM*.
